Source: PubChem BioAssay (NCI)
Compounds without any hit were thinned out: in the full panel of roughly 83,000, 20% have a hit.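 Step 1: grow cells in 96-well plates. Step 2: add test compound at a single concentration. Step 3: incubate 48 h. Step 4: record percent growth.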 Calls of active or inactive are those of the source. The calls were made as follows: active = growth percent below 10; inactive = the rest.

What was measured:
Experiment in all cases: NCI-60 one-dose screen, 48 h (100 = growth as untreated, 0 = no growth, -100 = all killed)
Conditions in all cases: 10 µM unless noted
[1] = system: K-562 leukemia
[2] = system: MALME-3M melanoma
[3] = system: MDA-MB-231 breast
[4] = system: RXF 393 renal
[5] = system: SF-268 CNS
[6] = system: SF-539 CNS
[7] = system: UACC-257 melanoma
[8] = system: M14 melanoma
[9] = system: HCT-15 colon
[10] = system: SF-295 CNS

Measured: growth

CC(=O)Oc1ccc(C2OC(c3ccc4ccccc4c3OC(C)=O)=NN2C(C)=O)c(OC(C)=O)c1 (stereo not given)
inactive: [3] 39.9% | [5] 13.7% | [6] 13.9% | [9] 34.1%
active: [1] 4.1% | [2] 8.98% | [4] 1.4% | [7] -28.2% | [8] 3.34%

Oc1[nH]c2ccc(Cl)cc2c1/C=c1/ccc2c(c1)N=C(c1ccc(C(F)(F)F)cc1)N=2
active: [4] 5.23%
inactive: [1] 26.9% | [2] 69.2% | [3] 83.4% | [10] 40.9% | [6] 80.1% | [7] 66% | [8] 54.4% | [9] 54.1%

CCN(CC)c1ccc(C(O)C2=CC(=O)c3ccccc3C2=O)cc1 (stereo not given)
active: [1] 2.86% | [2] -11.3% | [3] -51% | [4] -80.2% | [5] -30.9% | [6] -38.2% | [7] 9.28%
inactive: [8] 13.8% | [9] 30.3%

CSc1nnc(C2=CC(=O)c3ccccc3C2=O)n1-c1ccccc1
active: [1] -0.209%
inactive: [2] 84.9% | [3] 93.2% | [5] 92% | [10] 85.8% | [6] 98.1% | [7] 86.7% | [8] 92% | [9] 95.3%

COc1ccc(-c2nn(-c3cccc(Cl)c3)cc2C2CC(c3ccccc3)=NN2C(C)=O)cc1 (stereo not given)
inactive: [1] 96.1% | [2] 46.8% | [3] 72.9% | [4] 54.4% | [5] 66.9% | [6] 50.6% | [7] 86.2% | [8] 89.2% | [9] 86%

COc1cc(-c2cc(C(=O)Nc3nc4ccccc4s3)nc3cc(-c4ccccc4)nn23)cc(OC)c1OC
inactive: [1] 53.2% | [2] 28.5% | [3] 66.1% | [4] 66.7% | [10] 53% | [7] 59.1% | [8] 26.3% | [9] 85.3%
active: [6] 4.14%

CCOC(=O)C1=NN(c2ccc(Cl)cc2)C2C3N(c4ccc(Cl)cc4)N=C(C(=O)OCC)N3c3ccccc3N12 (stereo not given)
inactive: [1] 70.7% | [2] 132% | [3] 103% | [4] 106% | [5] 102% | [6] 116% | [7] 119% | [8] 102% | [9] 121%

Cc1nc(N)[nH]c(=O)c1C
inactive: [1] 86.9% | [2] 156% | [3] 102% | [4] 104% | [5] 114% | [6] 107% | [7] 87% | [9] 122%

C=C1c2c(C)nn(-c3ccc(C#CCOC4OC(CO)C(O)C(O)C4O)cc3)c2N(C)C23C[C@H]1C1(C)c4c(C)nn(-c5ccc(C#CCOC6OC(CO)C(O)C(O)C6O)cc5)c4N(C)C(C)(C[C@H]12)C3 (stereo not given in full)
inactive: [4] 37.5% | [7] 34.2% | [9] 21.7%
active: [1] 9.32% | [2] 5.2% | [3] 5.4% | [5] 7.57% | [6] -15.3%

CN(C)c1nc(-c2ccco2)n2nc(-c3ccco3)cc2n1
inactive: [1] 101% | [2] 131% | [3] 74.2% | [4] 106% | [5] 118% | [6] 94.7% | [7] 106% | [8] 99.7% | [9] 78.1%

COc1cc(/C=C/c2nnc(-c3cc(-c4ccccc4)n[nH]3)o2)cc(OC)c1OC
inactive: [1] 98.2% | [2] 98.3% | [3] 111% | [4] 111% | [10] 105% | [6] 92.6% | [7] 105% | [8] 127% | [9] 102%

COc1ccc2c(c1)/C(=C\c1c[nH]c3ccc(F)cc13)C(=O)N2
inactive: [1] 62.5% | [2] 120% | [3] 106% | [4] 95.4% | [10] 100% | [6] 91.8% | [7] 108% | [8] 105% | [9] 66%

O=C(OCCBr)c1ccc(Cl)c([N+](=O)[O-])c1
inactive: [1] 82.9% | [2] 97.2% | [3] 92% | [4] 132% | [5] 100% | [6] 102% | [7] 86.8% | [9] 90.9%

COc1ccc(-c2noc(N)c2-c2cc(OC)c3c(c2)OCO3)cc1
inactive: [3] 47.6% | [4] 32.4% | [5] 35.6% | [7] 50.8% | [8] 11.7% | [9] 20.6%
active: [1] 2.56% | [2] -2.12% | [6] 9.14%

O=C(/C=C/c1ccc(O)c(O)c1)N1CCN(c2ccc(Cl)cc2)CC1
inactive: [1] 61.8% | [2] 66.2% | [3] 59.2% | [4] 58% | [5] 57% | [6] 66.4% | [7] 81.8% | [8] 67.8% | [9] 48.5%

NC(=O)SCC(=O)Nc1ccccc1-c1ccccc1
inactive: [1] 103% | [2] 158% | [3] 99.7% | [4] 138% | [10] 109% | [6] 89.5% | [7] 85.7% | [8] 97.7% | [9] 107%

COc1ccc2[nH]cc(/C=C3/C(=O)Nc4ccc(Cl)cc43)c2c1
inactive: [1] 27.4% | [2] 31.5% | [3] 28.2% | [4] 21.3% | [10] 53.1% | [6] 67.8% | [7] 68.5% | [8] 37.2% | [9] 30.4%

c1cnc2n[nH]c(Nc3ncnc4c3sc3ncccc34)c2c1
inactive: [1] 86.8% | [2] 92.9% | [3] 97.4% | [4] 99.6% | [5] 108% | [6] 105% | [7] 90.3% | [8] 97.4% | [9] 95.1%

COc1ccc(-c2cc(C(=O)Nc3nc4cc(C)c(C)cc4s3)nc3cc(-c4ccccc4)nn23)cc1OC
inactive: [1] 110% | [2] 101% | [3] 107% | [4] 112% | [10] 112% | [6] 98.7% | [7] 93% | [8] 103% | [9] 111%

OC(Cc1cccnc1)c1ccccc1 (stereo not given)
inactive: [1] 101% | [2] 111% | [3] 92.1% | [4] 114% | [10] 104% | [6] 98.6% | [7] 101% | [8] 106% | [9] 104%

S=C(c1ccccc1)N1CCN(c2cccc(Cl)c2)CC1
inactive: [1] 54.8% | [2] 97.4% | [3] 105% | [4] 108% | [10] 82.9% | [6] 105% | [7] 103% | [9] 105%

CCN(CC)c1ccc(N=Nc2cc(Cl)ccc2Cl)c(NC(=O)CCC(=O)O)c1
inactive: [1] 98.8% | [2] 91.8% | [3] 81.4% | [4] 116% | [5] 105% | [6] 79.9% | [7] 117% | [8] 101% | [9] 89.5%

OC(CCC(O)(c1ccccc1)c1ccccc1)(c1ccccc1)c1ccccc1
inactive: [2] 100% | [3] 81.5% | [4] 80% | [10] 65.1% | [6] 115% | [7] 82.8% | [8] 96.1% | [9] 100%
active: [1] 5.52%

S=C1SCN(Cc2ccccc2)CN1Cc1ccco1
inactive: [1] 11.6% | [2] 94% | [3] 91.3% | [4] 101% | [5] 94.2% | [6] 65.8% | [7] 72.4% | [8] 87.1% | [9] 41.7%

C[C@]12CC[C@@H]3c4ccc(O)cc4CC[C@H]3[C@@H]1CC[C@@H]2NS(=O)(=O)c1cccc(Br)c1
inactive: [1] 30.1% | [2] 63.2% | [3] 71.1% | [4] 42.6% | [5] 59.7% | [6] 85.6% | [7] 80.3% | [8] 68.9% | [9] 50.9%

O=C(O)c1ccccc1C(=O)OC1CCCC2CCCC21 (stereo not given)
inactive: [1] 102% | [2] 133% | [3] 121% | [4] 104% | [5] 106% | [6] 102% | [7] 105% | [8] 115% | [9] 92.1%

Cc1cc(NCCCNc2ccnc3cc(Cl)ccc23)nc(N2CCN(C)CC2)n1
active: [1] 8.07% | [6] -18.8%
inactive: [2] 59.2% | [3] 53.8% | [5] 70.7% | [10] 61% | [7] 50.4% | [8] 25.7% | [9] 43.6%

C[n+]1ccc(C#N)c2ccccc21
inactive: [1] 84.8% | [2] 26.7% | [3] 101% | [4] 78.8% | [5] 92% | [6] 99.5% | [7] 110% | [8] 98.6% | [9] 88.4%

C/C(=N/N=C(N)N)c1ccc(Cl)cc1
inactive: [1] 67.8% | [2] 143% | [3] 84% | [4] 90.5% | [5] 101% | [6] 100% | [7] 77.1% | [8] 86.9% | [9] 102%

Cc1cc(NC(=O)c2ccc(N)cc2)ccc1N=Nc1ccc2c(O)c(N=Nc3ccc(Cl)c(S(=O)(=O)O)c3)c(S(=O)(=O)O)cc2c1
inactive: [1] 62.4% | [2] 105% | [3] 109% | [4] 68.6% | [5] 89.9% | [6] 87.3% | [7] 87.5% | [8] 92.5% | [9] 83.6%

O=Nc1ccc(O)c(=O)cc1
active: [1] 9.11% | [2] -4.09% | [4] -42.1%
inactive: [3] 41.6% | [10] 125% | [6] 47.8% | [7] 37.4% | [8] 30.4% | [9] 10.2%
